Experimental data reported in ChEMBL document CHEMBL1961873, “Compounds: GSK PKIS; Assays: Nanosyn kinase panel” (2012).

Target: T1, Aurora kinase C (Homo sapiens) (UniProt Q9UQB9)
T1 sequence (whole entry): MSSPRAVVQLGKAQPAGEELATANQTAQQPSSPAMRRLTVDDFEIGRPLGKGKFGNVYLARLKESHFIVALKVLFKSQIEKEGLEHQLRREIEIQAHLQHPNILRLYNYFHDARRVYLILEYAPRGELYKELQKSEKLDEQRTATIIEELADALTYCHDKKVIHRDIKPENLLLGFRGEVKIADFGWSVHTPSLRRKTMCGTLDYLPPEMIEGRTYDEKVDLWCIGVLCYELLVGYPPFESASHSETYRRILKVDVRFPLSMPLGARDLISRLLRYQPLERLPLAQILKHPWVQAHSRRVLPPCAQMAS
Settings: at 1 µM
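Note: reported value is a mean inhibition of Aurora-C from the GSK PKIS screening panel.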

Going from `CNC(=O)c1cncc(/C=C/c2ccccc2C)c1` to `Cc1cc(O)cc(C)c1/C=C/c1cncc(C(=O)OC(C)(C)C)c1`, the inhibition rises from -3.67% to -1.91%.

Going from `CC(C)c1ccc(-c2cc(-c3c[nH]nc3-c3ccccn3)ccn2)cc1` to `c1ccc(-c2n[nH]cc2-c2ccnc(-c3ccc(OCCn4ccnc4)cc3)c2)nc1`, the inhibition rises from -0.07% to 7.73%.

Going from `Fc1cccc(COc2ccc(Nc3ncncc3C#Cc3ccccc3)cc2Cl)c1` to `O=C(O[C@H]1CN[C@H](C#Cc2cc3ncnc(Nc4ccc(OCc5cccc(F)c5)c(Cl)c4)c3s2)C1)N1CCOCC1`, the inhibition rises from -2.38% to 5.83%.

Going from `NS(=O)(=O)c1ccc(N/N=C2\C(=O)Nc3cccc(CCc4ccncc4)c32)cc1` to `CS(=O)(=O)CCNCc1ccc(-c2ccc3ncnc(Nc4ccc(OCc5cccc(C(F)(F)F)c5)cc4)c3c2)o1`, the inhibition falls from 8.21% to 4.53%.

First: CCn1c(-c2nonc2N)nc2cncc(C(=O)NCCNC)c21
Second: Cn1c(-c2nonc2N)nc2cnccc21
The inhibition of the first is higher: 5.56% for the first, 4.49% for the second.

Going from `c1cnn2ncc(-c3ccnc(NCCCN4CCOCC4)n3)c2c1` to `O=C(O[C@H]1CN[C@H](C#Cc2cc3ncnc(Nc4ccc5c(cnn5Cc5ccccc5)c4)c3s2)C1)N1CCOCC1`, the inhibition rises from 1.86% to 27.6%.

Compared with `O=C(O[C@H]1CN[C@H](C#Cc2cc3ncnc(Nc4ccc5c(ccn5Cc5cc(F)ccc5F)c4)c3s2)C1)N1CCOCC1`, `CCS(=O)(=O)c1ccc(OC)c(Nc2ncc(-c3cccc(F)c3)o2)c1` is lower in inhibition: 9.49% for the first, 5.54% for the second.

Compared with `COc1ccc(Nc2ncc(-c3ccccc3)o2)cc1OC`, `CC1=C(C(=O)Nc2ccc3[nH]nc(C)c3c2)C(c2ccc(C(F)(F)F)cc2)CC(=O)N1` (stereo unspecified) is lower in inhibition: 82.2% for the first, 78.2% for the second.
